In all, about 1,400 compounds went through this assay and fewer than 10 were called active.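 The calls were made as follows: active = fluorescence-lowering compounds whose fitted half-maximal concentration is at or below ten times the highest valid dose tested; inconclusive = flat curve at 30 to 70% inhibition, or poor fit; inactive = the rest.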 These entries were drawn from the full list.
biological target: Histone deacetylase 3 (Homo sapiens) (UniProt O15379); experiment: inhibition of human HDAC3 enzymatic activity – biochemical, fluorescence, cherry-picked samples, counter-screen for JMJD2C/GASC1 demethylase inhibitor project, dose response (AID 485318); conditions: recombinant HDAC3, fluorogenic peptide/trypsin coupled; series mostly up to 12 µM;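 also: enzyme preincubated with compound before substrate and trypsin were added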
Sequence (O15379 whole entry, looked up): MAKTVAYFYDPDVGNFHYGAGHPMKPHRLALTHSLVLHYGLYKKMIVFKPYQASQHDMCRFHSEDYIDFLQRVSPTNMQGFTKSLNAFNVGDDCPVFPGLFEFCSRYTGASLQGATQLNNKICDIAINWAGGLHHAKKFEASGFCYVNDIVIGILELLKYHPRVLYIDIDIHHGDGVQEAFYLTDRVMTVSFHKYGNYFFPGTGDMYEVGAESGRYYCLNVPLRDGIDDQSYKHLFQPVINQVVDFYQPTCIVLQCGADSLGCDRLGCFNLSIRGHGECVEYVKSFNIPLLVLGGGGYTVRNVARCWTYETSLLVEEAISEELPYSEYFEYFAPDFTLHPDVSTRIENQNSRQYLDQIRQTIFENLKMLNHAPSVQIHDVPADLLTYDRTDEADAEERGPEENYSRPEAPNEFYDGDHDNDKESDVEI

SMILES | outcome
Cc1ccccc1N=C1N=C(N)c2ccccc21 | inactive
COc1cccc(C(c2nnnn2CCc2ccccc2)N2CCN(c3ccccc3)CC2)c1OC (stereo not drawn) | inactive
O=C(O)c1ccc2cc(-c3ccccc3)[nH]c2c1 | inactive
Cc1cc(N(C)C)cc(C)[n+]1[O-] | inactive
CC(=O)Oc1ccc(NC(=O)Cc2ccccc2)c(C(=O)O)c1 | inactive
CCN(C[C@H]1N[C@@](Cc2ccccc2)(C(=O)OC)[C@H]2C(=O)N(C)C(=O)[C@@H]12)S(=O)(=O)c1ccccc1 | inactive
Cn1c(=O)n(C)c2cc(S(=O)(=O)N3CCOCC3)ccc21 | inactive
Cc1ccc(NC2=NCC(=O)N2Cc2ccc3c(c2)OCO3)c(C)c1 | inactive
CC1(C)CC2(CC(C)(C)N1)OC(=O)N1CCc3ccccc3C12C (stereo not drawn) | inactive
CCCN(C(=O)Cc1ccc(S(=O)(=O)N2CCOCC2)s1)c1c(N)n(Cc2ccccc2)c(=O)[nH]c1=O | inactive
CC(=O)Nc1cc2c(cc1NC(=O)Cn1nc(-c3ccccc3)ccc1=O)OCCO2 | inactive
CCOc1ccccc1N(CC(=O)O)S(=O)(=O)c1ccc(C)cc1 | inactive
COc1ccc(/C=C2/CC/C(=C\c3ccc(OC)c(OC)c3OC)C2=O)c(OC)c1OC | inactive
COc1cc(NS(=O)(=O)c2ccc(NC(=O)c3ccc(C)o3)cc2)nc(OC)n1 | inactive
C[C@@H]1CN([C@H](C)CO)C(=O)c2cc(NC(=O)Cc3ccccc3)ccc2O[C@H]1CN(C)Cc1ccc(Oc2ccccc2)cc1 | inactive
CCOc1ccc(N2C(=O)CC(N(O)c3ccccc3)C2=O)cc1 (stereo not drawn) | inactive
CC1CN(Cc2c(O)ccc3c2oc(=O)c2ccccc23)CC(C)O1 (stereo not drawn) | inactive
COc1cc2c(cc1OC)C1=C(C#N)COCN1CC2 | inactive
CCNC(=S)NNC(=O)c1csc2c1CCC(C)C2 (stereo not drawn) | inactive
O=C(CN1C(=O)NC2(CCCC2)C1=O)Nc1nc(-c2ccccc2)cs1 | inactive
CC1CCCC(NC(=O)COC(=O)c2ccc(N(C)C)cc2)C1C (stereo not drawn) | inactive
COc1ccc(C(=O)NCc2nnc(SCC(=O)N3CCc4ccccc43)o2)cc1OC | inactive
O=C(c1ccncc1)N1N=C(C2CCCCC2)CC1(O)C(F)(F)F (stereo not drawn) | inactive
CSc1nnnn1CCn1nnnc1SC | inactive
CS(=O)(=O)NC1c2cccc3cccc(c23)C1Sc1nncn1/N=C/c1ccco1 (stereo not drawn) | inactive
N#Cc1ccc(OCC(=O)N2CCN(S(=O)(=O)c3cccs3)CC2)cc1 | inactive

SMILES | outcome
Cc1cc(C)n2nc(C(=O)N3CCCC(Nc4ccc(F)c(F)c4)C3)cc2n1 (stereo not drawn) | inactive
C=CCn1cnc2scc(-c3ccc(C)cc3)c2c1=O | inactive
CCCCCNc1nc(-c2ccccc2)nc(-n2ccnc2)n1 | inactive
CC(=O)C1=C(c2ccccc2)N(C(C)=O)n2c(C)nnc2S1 | inactive
CC1=C(C(=O)OCC2CCCO2)C(c2ccccc2OC(C)C)C2=C(CC(c3ccco3)CC2=O)N1 (stereo not drawn) | inactive
Cc1occc1-c1nnc(SCC(=O)Nc2ccccc2)n1C(C)c1ccccc1 (stereo not drawn) | inactive
CCN(Cc1nc(-c2ccccc2)no1)C(=O)c1ccco1 | inactive
Cc1nnc(N2C(=O)C(=O)/C(=C(/O)c3ccc4c(c3)CC(C)O4)C2c2ccccc2F)s1 (stereo not drawn) | inactive
CCC(C(=O)NCCCc1ccccc1)c1ccccc1 (stereo not drawn) | inactive
COCCCNC(=O)C1CCN(C(=O)Nc2ccc(Cl)cc2)CC1 | inactive
COC(=O)[C@]1(C)N[C@H](CN(C)S(=O)(=O)c2ccc(F)cc2)[C@@H]2C(=O)N(C)C(=O)[C@@H]21 | inactive
CC(=O)N1CCN(c2ccc(NC(=O)c3ccc4ccccc4c3)cc2)CC1 | inactive
CCN(CC)C(CNS(=O)(=O)c1ccc(Cl)cc1)c1ccccc1 (stereo not drawn) | inactive
CCNC(=S)NC(=NCc1cccnc1)Nc1nc(C)cc(C)n1 | inactive
Cc1ccc(N2NC3(CCN(C(N)=O)CC3)NC2=O)cc1 | inactive
C=CCNC(=S)NNC(=O)COc1cccc(Cl)c1 | inactive
O=C(O)c1ccccc1OCCOc1ccccc1C(=O)O | inactive
O=C1NCCC/C1=N/Nc1ccc(F)cc1 | inactive
CC(C)NC(=O)N(C)C[C@H]1Oc2ccc(NS(=O)(=O)c3ccccc3)cc2C(=O)N([C@H](C)CO)C[C@H]1C | inactive
COc1ccc(-n2cc(C(=O)O)c3ccccc3c2=O)cc1 | inactive
O=C(C1CCCCC1)N1CCC(c2nc3c(nnn3Cc3c(F)cccc3Cl)c(=O)[nH]2)CC1 | inactive
Cc1ccc(C)c(Cn2c(C(=O)OC(C)C)cc3c2ccn3C)c1 | inactive
NC(=O)COc1cccc2cccnc12 | inactive
Cn1c(=O)c2[nH]c(=O)cnc2n(C)c1=S | inactive
Cn1nc(N)nc1N1CCN(c2ccc(F)cc2)CC1 | inactive
NS(=O)(=O)c1ccc(CNC(=S)Nc2ccc(F)c(Cl)c2)cc1 | inactive

SMILES | outcome
O=C(O)c1ccc2c(c1)C(=O)N(CCC1=CCCCC1)C2=O | inactive
CC(C)N(Cc1ccccc1)C(=O)COC(=O)c1ccc2c(c1)OCCO2 | inactive
NC(=O)NC(=O)CSc1nnc(-c2ccco2)n1Cc1ccccc1 | inactive
O=C(OCc1nnc(-c2ccccc2)o1)c1cc(S(=O)(=O)N2CCOCC2)c(Cl)cc1Cl | inactive
COc1ccc(C)cc1NC(=O)CN(C)S(=O)(=O)c1ccc2c(c1)CC(C)N2C(C)=O (stereo not drawn) | inactive
OC[C@H]1O[C@@H]2O[C@H]3[C@H](O)[C@@H](O)[C@@H](O[C@H]4[C@H](O)[C@@H](O)[C@@H](O[C@H]5[C@H](O)[C@@H](O)[C@@H](O[C@H]6[C@H](O)[C@@H](O)[C@@H](O[C@H]7[C@H](O)[C@@H](O)[C@@H](O[C@H]1[C@H](O)[C@H]2O)O[C@@H]7CO)O[C@@H]6CO)O[C@@H]5CO)O[C@@H]4CO)O[C@@H]3CO | inactive
Cc1ccc(C(=O)NCC(=O)OCC(=O)Nc2ccc(Cl)cc2C(F)(F)F)cc1C | inactive
O=c1[nH]cnc2c1c(-c1ccccc1)cn2-c1ccccc1 | inactive
Cc1nc2nc(C)c(CCC(=O)NCc3ccc4c(c3)OCO4)c(C)n2n1 | inactive
O=c1[nH]cc(N2CCCCCC2)c(=O)[nH]1 | inactive
O=C(NCc1nnc(SCC(=O)N2CCCCC2)o1)c1c(F)cccc1F | inactive
O=C(c1cccs1)N1CCN(S(=O)(=O)c2ccc(F)cc2)CC1 | inactive
O=C(CSc1nnnn1-c1ccc(Cl)cc1)N1CCc2ccccc2C1 | inactive
CN(C)c1ccc(C(=O)OCC(=O)N2CCCC2)cc1 | inactive
Cc1ccc(S(=O)(=O)NCCC(=O)OCC(=O)Nc2ccccc2Cl)cc1 | inactive
Cc1ccc(S(=O)(=O)NC(=O)NCc2ccc(Cl)cc2)cc1 | inactive
O=c1cc(N/N=C/c2ccccc2)[nH]c(=O)[nH]1 | inactive
COc1ccc(NC(=O)N(C)C[C@H]2Oc3c(NS(=O)(=O)c4cccs4)cccc3C(=O)N([C@H](C)CO)C[C@@H]2C)cc1 | inactive
COCCCNC(=S)NNC(=O)c1ccccn1 | inactive
Cc1ccc(OCCSc2nnc(-c3cccs3)n2C)cc1 | inactive
CCCC(=O)Nc1ccc(Oc2ccc(NC(=O)CCC)cc2)cc1 | inactive
COCCCn1c(SCC(=O)NCc2ccco2)nc2sc3c(c2c1=O)CCC3 | inactive
CC(C)(C)c1ccc(-c2csc(NNC3=NCCCCC3)n2)cc1 | inactive
CC(OC(=O)c1ccc([N+](=O)[O-])s1)C(=O)Nc1ncc(Cl)cc1Cl (stereo not drawn) | inactive
O=C(c1ccc(Cn2cc([N+](=O)[O-])cn2)o1)N1CCCCCC1 | inactive
COc1ccccc1C(=O)OCc1c(-c2ccccc2)ncc2ccccc12 | inactive

SMILES | outcome
Cc1ccc2nc(-c3cccc(NS(C)(=O)=O)c3)cc(-c3ccccc3)c2c1 | inactive
COC(=O)C1=C(C)N(CCc2cc(OC)c(OC)c(OC)c2)C(=O)N[C@H]1c1cccs1 | inactive
COc1ccc(CNCC(=O)Nc2sccc2C#N)cc1 | inactive
Cc1nn(-c2cccc(C(=O)O)c2)c(C)c1Oc1ccccc1O | inactive
CCSCC1COC(c2cccn2Cc2ccc(C)cc2)=N1 (stereo not drawn) | inactive
COC(=O)CCC(=O)N1CCOCCOCCN(C(=O)CCC(=O)OC)CCOCCOCC1 | inactive
O=C1c2sc3nc4c(c(=O)n3c2C(=O)N1c1ccccc1)CCC4 | inactive
CC(=O)OC(C(=O)NCc1ccc2c(c1)OCO2)c1ccccc1Cl (stereo not drawn) | inactive
CCC(=O)Nc1cc2c(cc1C(=O)CC)OCCO2 | inactive
CCOC(=O)c1cc2n(n1)C(C(F)(F)F)CC(C)N2 (stereo not drawn) | inactive
CCCCNC(=O)c1nn2cc(Br)cnc2c1Br | inactive
Clc1ccc(N=c2ssnc2Cl)nc1 | inactive
O=C(c1ccsc1)N1CCN(C(=O)c2cccs2)CC1 | inactive
COc1ccc2sc(-c3ccc(S(C)(=O)=O)cc3)c(C#CCO)c2c1 | inactive
COc1ccc(CCN=C(NS(=O)(=O)c2ccc(Cl)cc2)c2ccccc2)cc1 | inactive
CCN(CC)CCSc1nc2ccccc2c(=S)n1-c1ccccc1 | inactive
O=C(Cn1nc(-c2ccc(Cl)cc2)ccc1=O)NCC1COCCO1 (stereo not drawn) | inactive
CCC(C)(C)NC(=O)C(c1ccc(C)o1)N(Cc1cccs1)C(=O)Cn1nnc2ccccc21 (stereo not drawn) | inactive
CCC(=O)N1CCc2cc(Br)cc(S(=O)(=O)CC(=O)OC)c21 | inactive
CCN(CC(=O)Nc1ccc2c(c1)OCCO2)C(=O)CC1CCCC1 | inactive
O=C(CSc1nc(O)c(Cc2ccccc2)c(=O)[nH]1)c1ccccc1 | inactive
Cc1ccc(CSc2ncnc3onc(C)c23)cc1 | inactive
CCOC(=O)c1c(NC(=O)c2cc(-c3ccc(O)cc3)on2)sc(C(C)=O)c1C | inactive
C[C@@H](CN1CCC[C@H]1CN1C(N)=NC[C@@H]1Cc1ccccc1)N1C[C@@H](Cc2ccccc2)N(CCc2ccc(Cl)c(Cl)c2)C1=N | inactive
O=C(CSc1nc(-c2ccco2)cc(C(F)(F)F)n1)Nc1ccc(C(=O)N2CCCCC2)cc1 | inactive

Reference: PubChem BioAssay AID485318 (Broad Institute, 2010)
